Assay [1] can be described thus: qHTS assay to identify aromatase inhibitors - cell viability counter screen (AID 743084).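 Also: cells stimulated with testosterone during compound exposure; nearly all actives have a fitted effect of over 55% in size.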
The nature of assay [2]: qHTS assay to identify small molecule that activate the aryl hydrocarbon receptor (AhR) signaling pathway - cell viability counter screen (AID 743086).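 Also: HepG2 liver cells carrying the AhR DRE luciferase reporter; series mostly up to about 70 µM; nearly all actives have a fitted effect of over 45% in size.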 In short, it runs like this:
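HepG2-AhR-luc (HG2L7.5c1) cells, 4000/well, were preincubated 5 h at 37C, exposed to compound in qHTS format for 24 hr at 37C, then given CellTiter-Fluor for 30 min; viability was read as fluorescence in the reporter wells.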

Assay [3] deals with Peroxisome proliferator-activated receptor gamma (Homo sapiens) (UniProt P37231). Description: qHTS assay to identify small molecule agonists of the peroxisome proliferator-activated receptor gamma (PPARg) signaling pathway (AID 743094; active = well fitted activation curve with a large enough effect in the signal ratio in the repeat runs, not every such curve was filed as active; the % refers to the signal ratio). In short, it runs like this: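 Cell-based bla reporter, HEK293H background, PPARg-driven UAS. Pre-incubation 5 h, 37C, 5% CO2. Compound 17 h, 37C. Substrate 1 h RT; fluorescence.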
Background: Quantitative high-throughput screening tests each substance at several concentrations.

Assay [4] has the same target. Description: qHTS assay to identify small molecule antagonists of the peroxisome proliferator-activated receptor gamma (PPARg) signaling pathway (AID 743191; calls by dose curve; also: series mostly up to about 63 µM; nearly all actives have a fitted effect of over 30% in size). In short, it runs like this: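 GeneBLAzer PPARg UAS-bla HEK293H cells carrying a UAS-driven beta-lactamase reporter were plated at 3000 cells/well, preincubated 5 h at 37C, then given compound for 17 h at 37C; LiveBLAzer B/G FRET substrate was read after 1 h at room temperature.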

A short description of assay [5]: qHTS assay to identify small molecule antagonists of the peroxisome proliferator-activated receptor gamma (PPARg) signaling pathway - cell viability counter screen (AID 743194). Also: nearly all actives have a fitted effect of over 55% in size. Also: potency is read from the fitted curve at half-maximal effect. The conditions noted are these: Potency: co-treated with 50 nM rosiglitazone unless noted. In short, it runs like this:
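PPARg-UAS-bla HEK293H cells were plated, rested 5 h at 37 C, then treated with compounds plus rosiglitazone (50 nM final) for 17 h at 37 C; viability was then read by CellTiter-Glo luminescence after 30 min at room temperature.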

The nature of assay [6]: qHTS assay for small molecule agonists of the antioxidant response element (ARE) signaling pathway (AID 743202; active = well fitted activation curve with a large enough effect in the signal ratio in the repeat runs, not every such curve was filed as active; the % refers to the signal ratio). In short, it runs like this: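 Following a 16 h, 37 C exposure of reporter HepG2 cells (ARE-driven beta-lactamase, 2,000 cells/well) to compounds, FRET substrate was applied for 2 h at room temperature and fluorescence intensity recorded.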
Assay [7] is described as follows: qHTS assay for small molecule agonists of the antioxidant response element (ARE) signaling pathway - cell viability counter screen (AID 743203; calls by dose curve; also: nearly all actives have a fitted effect of over 55% in size; also: potency is read from the fitted curve at half-maximal effect). In short, it runs like this:
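Measured in the same wells as the beta-lactamase ARE reporter, this read-out is CellTiter-Glo luminescence from HepG2 ARE-bla cells given compounds for 16 hrs.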

Assay [8] can be described thus: qHTS assay for small molecule activators of the heat shock response signaling pathway (AID 743210; active = well fitted activation curve with a large enough effect in the signal ratio in the repeat runs, with a control signal flat, not every such curve was filed as active; the % refers to the signal ratio; also: series mostly up to about 63 µM). In short, it runs like this:
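Heat shock element–beta-lactamase HeLa reporter cells; qHTS with compounds for 5 h at 37 C; detection by FRET substrate fluorescence after 2.5 h at RT.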

The nature of assay [9]: qHTS assay to identify small molecule agonists of the peroxisome proliferator-activated receptor delta (PPARd) signaling pathway - cell viability counter screen (AID 743211). Also: nearly all actives have a fitted effect of over 55% in size. Also: potency is read from the fitted curve at half-maximal effect. In short, it runs like this: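 Viability was measured as CellTiter-Glo luminescence (30 min, room temperature) in the same wells as the beta-lactamase readout. GeneBLAzer PPARd UAS-bla HEK293H cells received compound after 5 h plating and were incubated 17 h at 37 C.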

Assay [10] has as its target Peroxisome proliferator-activated receptor delta (Homo sapiens) (UniProt Q03181). Description: qHTS assay to identify small molecule agonists of the peroxisome proliferator-activated receptor delta (PPARd) signaling pathway (AID 743212; calls by dose curve). In short, it runs like this:
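Beta-lactamase reporter read by fluorescence (LiveBLAzer B/G FRET, 2 h, room temperature). Test agents, in DMSO, incubated at 37 C with PPARd-bla HEK293H cells.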

A short description of assay [11]: qHTS assay to identify small molecule antagonists of the peroxisome proliferator-activated receptor delta (PPARd) signaling pathway - cell viability counter screen (AID 743213). Also: nearly all actives have a fitted effect of over 50% in size. Also: potency is read from the fitted curve at half-maximal effect. In short, it runs like this:
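HEK293H cells with the PPARd UAS-bla reporter, co-treated 17 h at 37 C with compounds and L165041 (300 nM final), were lysed with CellTiter-Glo. Luminescence indicated viable cell content.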

Assay [12] has as its target Peroxisome proliferator-activated receptor delta (Homo sapiens) (UniProt Q03181). In words: qHTS assay to identify small molecule antagonists of the peroxisome proliferator-activated receptor delta (PPARd) signaling pathway (AID 743215; active = well fitted inhibition curve with a large enough effect in the signal ratio in the repeat runs, not every such curve was filed as active; the % refers to the signal ratio;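 also: cells stimulated with agonist L165041 at 300 nM final during compound exposure; series mostly up to about 62 µM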). In short, it runs like this:
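Fluorescence from cleaved LiveBLAzer B/G FRET substrate (2 h, room temperature) reports PPARd-driven beta-lactamase in HEK293H UAS-bla cells. Cells had been treated 17 h at 37 C with compound plus 300 nM final L165041.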

The nature of assay [13]: qHTS assay to identify small molecule agonists of the farnesoid-X-receptor (FXR) signaling pathway - cell viability counter screen (AID 743218). Also: nearly all actives have a fitted effect of over 45% in size. Also: potency is read from the fitted curve at half-maximal effect. In short, it runs like this:
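Readout: CellTiter-Glo luminescence, 30 min RT, multiplexed after the FXR-bla FRET reading. HEK 293T FXR-UAS-bla cells received compound 5 h post-plating and were incubated 16 h at 37 C.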

The nature of assay [14]: qHTS assay to identify small molecule antagonists of the farnesoid-X-receptor (FXR) signaling pathway - cell viability counter screen (AID 743221; active = well fitted cell-killing curve with a large enough effect in the repeat runs, not every such curve was filed as active; also: nearly all actives have a fitted effect of over 50% in size). In short, it runs like this: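 Cytotoxicity counter screen run in the FXR-bla reporter wells: HEK 293T cells exposed to compound with 50 uM (final) chenodeoxycholic acid for 16 h, 37 C, then viability measured by CellTiter-Glo luminescence after 30 min, room temperature.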

The target of assay [15] is Vitamin D3 receptor (Homo sapiens) (UniProt P11473). Description: qHTS assay to identify small molecule agonists of the vitamin D receptor (VDR) signaling pathway (AID 743222; calls by dose curve). In short, it runs like this: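 Following 4 h attachment at 37C, VDR-bla cells (2,000 per well) received DMSO-dissolved compounds or controls. After 16 h incubation, LiveBLAzer B/G FRET substrate was added and fluorescence read 2 h later at room temperature.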

The target is the same in assay [16]. Description: qHTS assay to identify small molecule antagonists of the vitamin D receptor (VDR) signaling pathway (AID 743223; active = well fitted inhibition curve with a large enough effect in the signal ratio in the repeat runs, not every such curve was filed as active; the % refers to the signal ratio). In short, it runs like this:
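Antagonist mode: compound added to VDR-bla cells alongside agonist 1alpha,25-dihydroxyvitamin D3 (3 nM final), incubation 16 h at 37C. Read-out is LiveBLAzer FRET fluorescence, 2 h at room temperature.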

Assay [17] in a line: qHTS assay for small molecule activators of the heat shock response signaling pathway - cell viability counter screen (AID 743209). Also: nearly all actives have a fitted effect of over 50% in size. In short, it runs like this:
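Same-well multiplex: after 2.5 h room-temperature incubation with LiveBLAzer B/G substrate and fluorescence reading, CellTiter-Glo reagent was added to HSE-bla HeLa cells that had received compound for 5 h at 37 C; luminescence read after 30 min.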

In assay [18] the target is Bile acid receptor (Homo sapiens) (UniProt Q96RI1). In words: qHTS assay to identify small molecule antagonists of the farnesoid-X-receptor (FXR) signaling pathway (AID 743217; active = well fitted inhibition curve with a large enough effect in the signal ratio in the repeat runs, not every such curve was filed as active; the % refers to the signal ratio). In short, it runs like this: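 FRET fluorescence after 2 h room-temperature LiveBLAzer loading gives the readout. Prior step: FXR-bla HEK 293T cells, seeded and incubated 5 h, received test compounds plus 50 uM final CDCA for 16 h at 37 °C.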

Assay [19] has the same target. In words: qHTS assay to identify small molecule agonists of the farnesoid-X-receptor (FXR) signaling pathway (AID 743220; active = well fitted activation curve with a large enough effect in the signal ratio in the repeat runs, not every such curve was filed as active; the % refers to the signal ratio). In short, it runs like this:
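FXR-UAS-bla HEK 293T cells carrying a UAS-driven beta-lactamase reporter were plated for 5 h at 37C/5% CO2, then exposed to DMSO-dissolved Tox21 10K compounds for 16 h at 37C. A LiveBLAzer B/G FRET substrate was loaded for 2 h at room temperature before fluorescence reading.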

Assay [20] addresses Aryl hydrocarbon receptor (Homo sapiens) (UniProt P35869). In words: qHTS assay to identify small molecule that activate the aryl hydrocarbon receptor (AhR) signaling pathway (AID 743085).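 Also: HG2L7.5c1 human HepG2 liver cells with stably integrated DRE-driven firefly reporter; series mostly up to about 70 µM; nearly all actives have a fitted effect of over 15% in size.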 In short, it runs like this: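 Luminescence (ONE-Glo) from a dioxin-responsive-element luciferase reporter in HG2L7.5c1 HepG2 cells after 24 hr compound exposure at 37C; viability measured by CellTiter-Fluor fluorescence beforehand.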

Values joined by “and” are separate entries in the source; they are usually repeats but may differ in a detail not shown here. Equal entries are not always repeated. Inconclusive results are not listed. A number with no mark means an inactive call. Active and inactive are the calls of the source. Unless noted, calls follow the shape of the dose curve; as a rule, active = well fitted curve in the direction sought with a large enough effect in the repeat runs; inconclusive = weak or mixed curves; inactive = no such curve, though single readings can be large; an effect the other way counts as inactive or inconclusive.

Chain of Bile acid receptor (Homo sapiens) (Q96RI1 whole entry, looked up): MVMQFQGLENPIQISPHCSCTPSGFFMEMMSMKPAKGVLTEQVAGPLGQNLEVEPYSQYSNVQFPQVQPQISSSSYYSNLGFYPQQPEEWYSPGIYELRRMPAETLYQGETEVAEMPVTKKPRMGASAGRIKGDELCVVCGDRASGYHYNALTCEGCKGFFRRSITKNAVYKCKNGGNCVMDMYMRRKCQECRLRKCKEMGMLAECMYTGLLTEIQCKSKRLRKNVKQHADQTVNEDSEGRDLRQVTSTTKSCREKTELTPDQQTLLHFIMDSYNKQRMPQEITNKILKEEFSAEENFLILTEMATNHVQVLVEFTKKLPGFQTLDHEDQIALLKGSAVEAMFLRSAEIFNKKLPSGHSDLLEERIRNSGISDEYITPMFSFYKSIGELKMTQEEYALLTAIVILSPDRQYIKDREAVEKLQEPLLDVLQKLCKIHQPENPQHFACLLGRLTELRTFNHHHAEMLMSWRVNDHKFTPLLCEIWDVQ
Chain of Peroxisome proliferator-activated receptor delta (Homo sapiens) (Q03181 whole entry, looked up): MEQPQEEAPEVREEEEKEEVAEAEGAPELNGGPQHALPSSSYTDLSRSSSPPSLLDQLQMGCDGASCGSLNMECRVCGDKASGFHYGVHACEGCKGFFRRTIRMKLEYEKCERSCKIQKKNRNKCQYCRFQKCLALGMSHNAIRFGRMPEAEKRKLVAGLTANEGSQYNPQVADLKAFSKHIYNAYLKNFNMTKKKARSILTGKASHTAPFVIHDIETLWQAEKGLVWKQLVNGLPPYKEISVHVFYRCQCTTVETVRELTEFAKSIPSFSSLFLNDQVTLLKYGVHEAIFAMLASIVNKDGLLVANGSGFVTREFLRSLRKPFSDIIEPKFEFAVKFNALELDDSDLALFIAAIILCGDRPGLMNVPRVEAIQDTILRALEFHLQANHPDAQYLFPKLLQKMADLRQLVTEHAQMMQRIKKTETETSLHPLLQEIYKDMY
Chain of Peroxisome proliferator-activated receptor gamma (Homo sapiens) (P37231 whole entry, looked up): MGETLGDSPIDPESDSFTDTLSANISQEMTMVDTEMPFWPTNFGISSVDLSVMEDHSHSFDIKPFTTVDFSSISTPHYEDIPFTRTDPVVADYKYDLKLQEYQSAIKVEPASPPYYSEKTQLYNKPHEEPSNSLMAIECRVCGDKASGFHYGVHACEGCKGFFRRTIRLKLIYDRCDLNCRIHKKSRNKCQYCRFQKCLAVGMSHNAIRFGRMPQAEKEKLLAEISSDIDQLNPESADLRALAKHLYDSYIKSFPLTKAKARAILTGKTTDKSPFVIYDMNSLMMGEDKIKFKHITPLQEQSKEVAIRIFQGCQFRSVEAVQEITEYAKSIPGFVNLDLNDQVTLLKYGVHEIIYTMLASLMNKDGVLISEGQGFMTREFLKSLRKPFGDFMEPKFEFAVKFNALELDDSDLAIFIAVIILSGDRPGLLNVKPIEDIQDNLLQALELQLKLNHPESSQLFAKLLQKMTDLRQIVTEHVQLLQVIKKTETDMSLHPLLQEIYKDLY
Chain of Vitamin D3 receptor (Homo sapiens) (P11473 whole entry, looked up): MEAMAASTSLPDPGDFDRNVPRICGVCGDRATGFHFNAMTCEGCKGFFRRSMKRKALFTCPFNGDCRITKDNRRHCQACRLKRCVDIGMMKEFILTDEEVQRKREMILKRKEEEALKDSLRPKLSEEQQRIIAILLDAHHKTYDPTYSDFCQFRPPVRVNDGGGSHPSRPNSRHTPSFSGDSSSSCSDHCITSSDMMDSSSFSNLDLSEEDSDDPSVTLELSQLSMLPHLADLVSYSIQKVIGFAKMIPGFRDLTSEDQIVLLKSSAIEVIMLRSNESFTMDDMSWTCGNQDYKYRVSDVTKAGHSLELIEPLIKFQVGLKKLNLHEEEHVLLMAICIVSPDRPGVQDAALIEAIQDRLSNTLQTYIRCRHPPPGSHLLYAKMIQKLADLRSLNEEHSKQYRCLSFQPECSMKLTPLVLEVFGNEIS
Chain of Aryl hydrocarbon receptor (Homo sapiens) (P35869 whole entry, looked up): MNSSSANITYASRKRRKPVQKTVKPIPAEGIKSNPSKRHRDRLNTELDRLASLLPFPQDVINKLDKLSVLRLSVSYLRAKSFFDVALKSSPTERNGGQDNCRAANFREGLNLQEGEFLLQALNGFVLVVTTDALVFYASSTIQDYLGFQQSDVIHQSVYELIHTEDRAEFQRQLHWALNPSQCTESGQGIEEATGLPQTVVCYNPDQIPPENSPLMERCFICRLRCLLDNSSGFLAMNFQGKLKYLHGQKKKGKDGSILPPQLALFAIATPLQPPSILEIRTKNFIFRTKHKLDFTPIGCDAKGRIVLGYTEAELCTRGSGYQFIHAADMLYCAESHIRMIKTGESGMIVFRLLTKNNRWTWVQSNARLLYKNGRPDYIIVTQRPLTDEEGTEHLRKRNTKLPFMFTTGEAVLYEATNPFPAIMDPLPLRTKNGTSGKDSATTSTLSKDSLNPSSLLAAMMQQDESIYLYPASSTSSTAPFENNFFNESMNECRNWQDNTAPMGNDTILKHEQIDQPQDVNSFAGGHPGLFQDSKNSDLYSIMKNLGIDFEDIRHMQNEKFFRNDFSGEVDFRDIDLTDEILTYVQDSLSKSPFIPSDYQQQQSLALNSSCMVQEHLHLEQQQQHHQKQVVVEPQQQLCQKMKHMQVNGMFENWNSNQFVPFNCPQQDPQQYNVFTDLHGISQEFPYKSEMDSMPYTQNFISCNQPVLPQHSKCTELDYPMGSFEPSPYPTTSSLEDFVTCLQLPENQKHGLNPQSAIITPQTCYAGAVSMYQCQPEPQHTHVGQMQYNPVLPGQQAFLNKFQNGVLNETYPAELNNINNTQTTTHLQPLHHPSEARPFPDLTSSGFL

Regarding `CCCCON=O`, the Potency entry in assay [1], in [2], in assay [3], in assay [4], in assay [5] and in [6] was “inactive” each time. Also, the Potency result in [7], in [8], in [9], in assay [10], in assay [11] and in assay [12] was “inactive” each time. The Potency result in assay [13], in assay [14], in [15] and in assay [16] was “inactive” throughout.
As to `Oc1ccc([C@H]2CNCc3c2ccc(O)c3O)cc1O`, the Potency entry in [1], in assay [2], in assay [3], in [5], in assay [7] and in assay [17] was “inactive” throughout. The Potency entry in [8], in assay [9], in [10], in assay [11], in assay [18] and in [13] was “inactive” each time. The Potency result in assay [19], in [14], in [15] and in assay [16] was “inactive” each time.
Consider `COP(=S)(OC)Oc1ccc([N+](=O)[O-])c(C)c1`, for which the Potency result in assay [1], in assay [2], in [3], in assay [4], in assay [5] and in assay [7] was “inactive” throughout. The Potency entry in assay [17], in [9], in assay [10], in [11], in assay [12] and in assay [18] was “inactive” each time. The Potency result in assay [13], in [19], in assay [14] and in assay [16] was “inactive” each time.
Take `Oc1cc(Cl)cc(Cl)c1`: the Potency result in assay [1], in assay [2], in [3], in assay [4], in [7] and in assay [8] was “inactive” each time. For the same molecule, the Potency entry in assay [9], in [10], in assay [11], in assay [13], in [14] and in assay [16] was “inactive” in each case.
Regarding `[O]=[Cr](=[O])([OH])[O][Cr](=[O])(=[O])[OH]`, the Potency entry in [1], in [2] and in assay [3] was “inactive” throughout. In addition, the Potency was 3.93 µM (active) and 7.74 µM (active) in [5]; 21.9 µM (active) and 30.6 µM (active) in [7]; 22.1 µM (active) and 27.5 µM (active) in assay [9]; 7.83 µM (active) and 21.8 µM (active) in assay [11]; 27.5 µM (active) in assay [13].
As to `Oc1ccc2[nH]cc(CCCCN3CC=C(c4ccccc4)CC3)c2c1`, the Potency entry in assay [1], in assay [20], in assay [7], in [17] and in assay [18] was “inactive” in each case.
For the molecule `O=c1c2ccccc2c(=O)c2c1cc(Cl)c1[nH]c3c([nH]c12)c(Cl)cc1c(=O)c2ccccc2c(=O)c13`, the Potency result in assay [1], in assay [2], in assay [3], in assay [4], in assay [5] and in assay [6] was “inactive” in each case. Further, the Potency result in assay [7], in assay [17], in assay [8], in assay [9], in [10] and in assay [12] was “inactive” throughout. Also, the Potency result in assay [18], in assay [13], in [14], in assay [15] and in [16] was “inactive” in each case.
Take `CC(C)NCC(O)c1ccccc1Cl` (centres undefined): the Potency result in assay [1], in [2], in [3], in assay [4], in assay [5] and in assay [6] was “inactive” each time. Further, the Potency entry in assay [7], in assay [17], in assay [8], in [9], in assay [11] and in [12] was “inactive” each time. Besides, the Potency entry in assay [13] and in [14] was “inactive” in each case.
In the case of `[O-][Cl+3]([O-])([O-])O`, the Potency result in assay [1], in assay [2], in assay [3], in assay [4], in assay [5] and in [6] was “inactive” in each case. The Potency result in [7], in [8], in assay [9] and in assay [14] was “inactive” in each case.

The values are drawn from PubChem BioAssay (Tox21).
